In the library only some 4.3% were active in any assay of this set; here they are far more common.
UBC13 inh: UBC13 polyubiquitin chain formation inhibitors, primary screen, biochemical, TR-FRET, uHTS; AID 485273, 2010; actives 0.47% (n = 330,000); inhibition, % at 20 µM; Ubiquitin-conjugating enzyme E2 N (Homo sapiens), P61088; in the data active = inhibition above about 45%, passing the limit was not always enough; inconclusive = no clear call, values can overlap the other calls
GRIN3A LBD mod: binders of NR3A ligand-binding domain, primary screen, biophysical, differential scanning fluorimetry, uHTS. NR3A LBD differential scanning fluorimetry, Tm shift; 0% = protein alone, 100% = glycine-bound protein. Tm shift relative to glycine control, % at 25 µM. actives 2.5% (n = 340,000). AID 1259313, 2017. Glutamate receptor ionotropic, NMDA 3A (GRIN3A) ligand-binding domain;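 active = melting temperature shift of at least 10% of the positive control shift, at one fixed dose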
CR mimetic SO: reduction of superoxide in aged yeast, primary screen, HTS; S. cerevisiae aged cells, superoxide DHE fluorescence; hits give low values; superoxide response (% of plate mean), % at 10 µM; AID 2690, 2010; actives 0.18% (n = 330,000);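 active = superoxide response under a set limit, about three screen SD below normal, cut at about 65% in these data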;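 also: yeast aged for seven days with compound at 30 °C before DHE staining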
NALP1 inh: NALP1 inflammasome inhibitors in reconstituted yeast, colorimetric, S. cerevisiae, triplicate retest. S. cerevisiae NALP1/ASC/caspase-1 growth, X-gal OD620, 72 h. actives 0.61% (n = 280,000). inhibition, % at 10 µM; in the data active = inhibition mostly above about 24%, no sharp cut-off; inactive = mostly below about 32%
dFosB act: activators of delta FosB homodimer, primary screen, biochemical, fluorescence polarization, TAMRA-CDK5 oligo, single point. AID 493131, 2011. purified delta FosB; percent of positive-control signal above neutral wells. actives 0.99% (n = 340,000). activation, % at 25 µM;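 active = mean activation above about 17%, with every replicate also reaching it, limit read from the data, passing the limit was not always enough; inconclusive = only one of the two conditions met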
Target sequence (P13346 whole entry, looked up): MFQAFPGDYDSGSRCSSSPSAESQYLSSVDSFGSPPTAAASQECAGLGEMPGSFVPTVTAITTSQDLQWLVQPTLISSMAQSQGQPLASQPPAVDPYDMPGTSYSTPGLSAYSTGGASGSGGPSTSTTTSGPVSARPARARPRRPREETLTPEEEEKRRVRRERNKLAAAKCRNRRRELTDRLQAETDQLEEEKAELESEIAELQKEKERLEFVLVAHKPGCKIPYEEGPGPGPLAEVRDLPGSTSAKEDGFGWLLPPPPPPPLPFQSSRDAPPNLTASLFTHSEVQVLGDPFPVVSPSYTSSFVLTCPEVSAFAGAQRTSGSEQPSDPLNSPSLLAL
Casp3 counter: CASP3 inhibitor validation, counterassay for project on UBE2N polyubiquitination blockers, biochemical, one dose; shares compounds with UBC13 inh; AID 488856, 2010; inhibition, % at 20 µM; actives 4% (n = 1,400); Recombinant caspase-3, Caspase-Glo 3/7 luminescence, 60 min;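 active = mean inhibition across replicates above about 26%, limit read from the data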
Target sequence (P42574 whole entry, looked up): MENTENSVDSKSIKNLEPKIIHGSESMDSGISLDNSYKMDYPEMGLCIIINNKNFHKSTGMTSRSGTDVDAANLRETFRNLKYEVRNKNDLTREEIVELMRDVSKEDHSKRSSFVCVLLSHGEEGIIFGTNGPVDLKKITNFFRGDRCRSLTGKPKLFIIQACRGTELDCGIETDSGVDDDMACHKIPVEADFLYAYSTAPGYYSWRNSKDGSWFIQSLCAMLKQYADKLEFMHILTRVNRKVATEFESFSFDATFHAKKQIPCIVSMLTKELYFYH
UBC13 conf: UBC13 polyubiquitination inhibitors, single-point retest, confirmation, biochemical, TR-FRET, single concentration. shares compounds with UBC13 inh. inhibition, % at 10 µM. actives 68% (n = 1,400); in the data active = inhibition above about 45%; inconclusive = no clear call, values can overlap the other calls
Of the large screens only hits and unclear results are named; the others gave an inactive call (follow-up assays come after a bar, where shown).

Oc1ccccc1C=NN1CCCCCC1	none (no result: UBC13 inh, CR mimetic SO, NALP1 inh)
CCOC(=O)Cc1nnc(NC(=O)CSc2nc3ccccc3[nH]2)s1	none (no result: NALP1 inh)
CCCCCc1cc(=O)oc2c(C(CCN3CCCC3)c3cc(OC)c(OC)c(OC)c3)c(OC)cc(OC)c12 (configuration not stated)	UBC13 inh 80.3 | Casp3 counter inactive | UBC13 conf 73.4
Oc1ccccc1Nc1nc(NCc2ccccc2)c2ccccc2n1	UBC13 inh 50, dFosB act 84 | Casp3 counter inactive | UBC13 conf 49
C#CCOCCOCCOCCNc1nc(N2CCN(C(=O)CCCCCCCCCCNC(=O)[C@@H](CCSC)n3cc(CCO)nn3)CC2)nc(N2CCN(C(=O)CCCCCCCCCCNC(=O)[C@H](CCCN=C(N)N)n3cc(C[C@@H](C)CC)nn3)CC2)n1	UBC13 inh 127.7 (no result: NALP1 inh) | Casp3 counter inactive | UBC13 conf 123.0
CC1Cc2cc(/C(O)=C3/C(=O)C(=O)N(CCCn4ccnc4)C3c3ccc(F)cc3)ccc2O1 (configuration not stated)	none
Cc1c(NS(=O)(=O)c2ccc(N(C)C3CCCCC3)c([N+](=O)[O-])c2)c(=O)n(-c2ccccc2)n1C	none
COC(=O)c1cccc(NC(=O)Cc2coc3cc(OC)ccc23)c1	UBC13 inh 48 | Casp3 counter inactive | UBC13 conf 53
CC(=O)c1cccc(NC(=O)c2ccc3c(c2)CCCC3)c1	none
C#CCOCCOCCOCCNc1nc(N2CCN(C(=O)CCCCCCCCCCNC(=O)[C@H](CCCCN)n3cc(C)nn3)CC2)nc(N2CCN(C(=O)CCCCCCCCCCNC(=O)[C@@H]([C@H](C)O)n3cc(C)nn3)CC2)n1	UBC13 inh 116.7, GRIN3A LBD mod 25.8 (no result: NALP1 inh) | Casp3 counter inactive | UBC13 conf 110.9
CC1CCN(CCCNC(=O)c2ccc3c(=O)n(Cc4ccc(Cl)cc4)c(=S)[nH]c3c2)CC1	UBC13 inh 53 | Casp3 counter inactive | UBC13 conf 73
Cn1c(SCC(=O)NCCc2ccccc2)ncc(C(=O)Nc2ccccc2)c1=O	UBC13 inh 46.5 (no result: NALP1 inh) | Casp3 counter 94.1 | UBC13 conf inactive
FC(F)(F)c1cc(CO[C@@H]2CCCN[C@@H]2c2ccccc2)cc(C(F)(F)F)c1	UBC13 inh 58.2 (no result: NALP1 inh) | Casp3 counter inactive | UBC13 conf 55.2
CCCCn1c(N)c(N(C)C(=O)c2ccccc2Oc2ccccc2)c(=O)[nH]c1=O	none (no result: NALP1 inh)
COc1ccc(-c2cc(C3CCN(c4cc(Cl)nc(N)n4)CC3)[nH]n2)cc1	UBC13 inh 46 | Casp3 counter inactive | UBC13 conf 46
CC(C)n1ncc2c(C(=O)Nc3ccc(S(N)(=O)=O)cc3)cc(C3CC3)nc21	UBC13 inh 75 (no result: NALP1 inh) | Casp3 counter inactive | UBC13 conf 49
COc1ccc(-c2csc(NC(=O)C3=NN(c4ccccc4)C(=O)CC3)n2)cc1	none
CN(C)CCCNC(=S)NCCNc1nc2cc3c(cc2cc1C#N)OCO3	none
COc1ccc(OC)c2sc(N(CCCN(C)C)C(=O)c3ccc(S(=O)(=O)N4CCc5ccccc5C4)cc3)nc12	UBC13 inh 100.5 (no result: GRIN3A LBD mod, NALP1 inh, dFosB act) | Casp3 counter inactive | UBC13 conf 118.0
Clc1ccc(NNc2ccnc3cc(Cl)ccc23)cc1	none
C=CCn1c(NCc2ccc(OC)cc2O)nc2ccccc21	none
CCc1nc2ccccc2c(C(=O)OCCN2C(=O)c3ccccc3C2=O)c1C	UBC13 inh 52.0 | Casp3 counter inactive | UBC13 conf 70.2
Cc1ccnc(NCc2c(O)ccc3ccccc23)c1	UBC13 inh 54 | Casp3 counter inactive | UBC13 conf 76
CNC[C@H](Cc1ccccc1)NC[C@@H](Cc1cccc2ccccc12)NCCc1ccc(C)cc1	UBC13 inh 95.5, dFosB act 29.6 | Casp3 counter inactive | UBC13 conf 90.0
CC(C)(C)c1ccc(C(=O)NCCCN2CCN(CCCNC(=O)c3ccc(C(C)(C)C)cc3)CC2)cc1	UBC13 inh 66 | Casp3 counter inactive | UBC13 conf 74
CCN1C[C@@H]2[C@@H]3C(=O)N(C)C(=O)[C@@H]3[C@](CC)(C1=O)N2C(=O)c1ccc(Cl)cc1	none (no result: UBC13 inh, CR mimetic SO, NALP1 inh)
O=C(CSc1nc2ccsc2c(=O)n1Cc1ccccc1)NCc1ccco1	UBC13 inh 50.3 | Casp3 counter inactive | UBC13 conf 67.6
Cc1cccn2c(=O)c(C=O)c(N3CC(C)OC(C)C3)nc12 (configuration not stated)	none
CCN(CC)C(=O)CCCOc1ccc(Cl)cc1Cl	none
CCCC(=O)N(CCN1CCOCC1)c1nc2c(C)cccc2s1	UBC13 inh 68.6 | Casp3 counter inactive | UBC13 conf 73.1
Cn1c(SCC(=O)NCC2CCCO2)ncc(C(=O)Nc2ccc(F)cc2)c1=O (configuration not stated)	UBC13 inh 58.8 (no result: NALP1 inh) | Casp3 counter 96.0 | UBC13 conf 60.3
CCOC(=O)c1c(CN2CCN(c3ccccc3)CC2)oc2ccc(O)cc12	UBC13 inh 91 | Casp3 counter inactive | UBC13 conf 83
COc1ccc(OC)c(NC(=O)CCN2CCN(CCO)CC2)c1	none
CCOc1ccc(Nc2nc(NCC3CCCO3)c3ccccc3n2)cc1 (configuration not stated)	UBC13 inh 66.3, dFosB act inconclusive | Casp3 counter inactive | UBC13 conf 86.2
Cc1ccc(C)c(S(=O)(=O)N(C)Cc2cccs2)c1	none (no result: NALP1 inh)
CCc1ccc(OCC(=O)Nc2ccc(N3CCN(C(=O)c4ccccc4)CC3)cc2)cc1	none
C[C@@H]1O[C@@H](Oc2c(-c3cc(O)c(O)c(O)c3)oc3cc(O)cc(O)c3c2=O)[C@H](O)[C@H](O)[C@H]1O	UBC13 inh 49.9 | Casp3 counter inactive | UBC13 conf inactive
O=C(O)c1cn(Cc2ccccc2Cl)c2ccc(S(=O)(=O)N3CCOCC3)cc2c1=O	none
CCC(CC)NC(=O)C1CCN(c2ccc(S(=O)(=O)N3CCOCC3)cc2[N+](=O)[O-])CC1	none (no result: NALP1 inh)
COc1cc(-c2noc(C)c2C(=O)NCCCn2ccnc2)cc(OC)c1OC	none (no result: NALP1 inh)
CC[C@H](C)Cc1cn([C@@H](CCCN=C(NC(=O)OC(C)(C)C)NC(=O)OC(C)(C)C)C(=O)NCCCCCCCCCCC(=O)N2CCN(C(=O)OC(C)(C)C)CC2)nn1	UBC13 inh 53.9, dFosB act 33.0 (no result: NALP1 inh) | Casp3 counter inactive | UBC13 conf inactive
